Test results as given in PubChem BioAssay AID2315 (National Center for Advancing Translational Sciences (NCATS), 2010).
Hit rate of the full screen: of about 290,000 compounds, about 27,000 (9.3%) were called active. Cut-off read from the data, not from the text of the source: active = inhibition mostly above about 28% (no sharp cut-off); inactive = mostly below about 43%. What follows is part of a selection rich in actives, with near analogues and random picks from the rest.

assay: A qHTS for Small Molecule Inhibitors of Shiga Toxin; details: Vero cells, Shiga toxin protein synthesis inhibition reporter; at 38.7 µM, stronger effect = higher value; note: 0% is about no effect

Structure (SMILES)	inhibition
Cc1ccccc1CSc1nnc(-c2ccccn2)n1N	62.4% (active)
O=C(Nc1cccc(Cl)c1N1CCOCC1)c1cccnc1	-2.36% (inactive)
CCCS(=O)(=O)Nc1ccc(-c2cn3c(n2)SCC3)cc1	27.3% (inactive)
O=C(c1cccs1)N1CCN(C(=O)N2CCOCC2)CC1	-6.78% (inactive)
O=C(Nc1cccc2ncccc12)c1ccc(-c2ccc(Cl)cc2Cl)o1	-17.2% (inactive)
O=C(c1ccccc1)c1ccc(C(=O)N2CCN(c3ccccc3)CC2)cc1	30.8% (inactive)
COc1ccc(N2CCN(S(=O)(=O)c3ccc4c(c3)N(C(C)=O)CCO4)CC2)cc1	-9.48% (inactive)
CC(Oc1cc2oc(=O)c3c(c2cc1Cl)CCCC3)C(=O)NCc1ccncc1 (centres undefined)	-3.65% (inactive)
O=C(CNC(=O)OCc1ccccc1)NC1CCCCNC1=O (centres undefined)	-7.21% (inactive)
Cc1cccc(-c2nnc(SCC(=O)O)n2Cc2ccccc2)c1	-7.35% (inactive)
Cc1ccc(NC(=O)CN(C)Cc2ccc(F)cc2)c([N+](=O)[O-])c1	19.4% (inactive)
CCCCc1nc2ccccc2c(=O)n1NC(=O)c1c(O)c2cccc3c2n(c1=O)CC3	28.4% (inactive)
Cc1cccc(NC(=O)Nc2cccc(Oc3c(F)c(F)c(F)c(F)c3F)c2)c1	-0.582% (inactive)
C=CCn1c(CNC(=O)c2ccco2)nnc1SCC(=O)c1ccc(OC)cc1	-12.2% (inactive)
Cc1c(C=O)c2ccccc2n1CCOc1ccccc1	31.9% (inactive)
O=C(N/N=C/c1ccc(Cl)c(Cl)c1)c1ccc2nc[nH]c2c1	23.8% (inactive)
O=C(CSCc1ccc(Cl)cc1)N1CCN(Cc2ccc3c(c2)OCO3)CC1	1.49% (inactive)
Cc1ccn2c(c1)nc(=O)c1cc(S(=O)(=O)N3CCC(C)CC3)ccc12	14.3% (inactive)
Cc1ccc(C)c(CN2CCC(CNC(=O)Nc3ccc(C)c(F)c3)CC2)c1	9.21% (inactive)
COc1ccc(Nc2ncnc3sc(C)cc23)cc1	56.1% (active)
NNc1nc2c(Cl)cccc2s1	69.4% (active)
Cc1ccc(C(=O)NCC(=O)NCc2cc(=O)n(C)c(=O)n2C)cc1	-10.2% (inactive)
COc1cccc2sc(N(CCCN(C)C)C(=O)CCS(=O)(=O)c3ccccc3)nc12	8.49% (inactive)
Cc1ccc(-n2c(C)cc(/C=C(\C#N)C(=O)NCC3CCCO3)c2C)cc1 (centres undefined)	108% (active)

Structure (SMILES)	inhibition
CCn1c2ccc(F)cc2c2nnc(SCCN3CCOCC3)nc21	-3.64% (inactive)
O=C(NCc1cccc(Cl)c1)C1CCN(c2nnc(N3CCCC3=O)s2)CC1	-4.8% (inactive)
Cc1ccc(Cc2nc(-c3cccc(C)c3)no2)cc1	48.1% (active)
COC(=O)C1=C(C)N(c2ccc(Br)cc2)C(=O)/C1=C\c1ccco1	14.6% (inactive)
CCc1nc(N2CCN(C(C)=O)CC2)c2c3c(sc2n1)CCCC3	-5.44% (inactive)
O=C(Nc1nnc(-c2ccccc2)o1)c1cc(-c2cccs2)nc2ccccc12	-9.05% (inactive)
CC(NCc1cccs1)C(=O)Nc1cc(Cl)cc(Cl)c1 (centres undefined)	24.3% (inactive)
FC(F)(F)c1cnc(Oc2ccccc2-c2nnc(-c3ccc(Cl)cc3)o2)c(Cl)c1	5.98% (inactive)
O=C(NCc1ccccn1)c1cc(-c2ccccc2Cl)on1	162% (active)
COc1cc2c(cc1OC)CN(C(=O)c1cc(S(=O)(=O)N3CCCCC3)ccc1Cl)CC2	2% (inactive)
COc1ccc(C)cc1Nc1nc(C)nc2c1oc1ccccc12	2.95% (inactive)
O=C(NCc1ccco1)c1ccc([N+](=O)[O-])cc1Cl	-6.09% (inactive)
CC(=O)c1ccc(NC(=O)c2ccc(-n3cncn3)c([N+](=O)[O-])c2)cc1	-21.9% (inactive)
CN(C)Cc1c(O)ccc2c(=O)c(-c3ccccc3Cl)coc12	2.96% (inactive)
Cc1cc(C)nc(N2CCC(C(=O)Nc3ccc4c(c3)OCCO4)CC2)n1	51.5% (inactive)
CCc1nnc(NC(=O)CCC(=O)N2CCN(c3cc(C)ccc3C)CC2)s1	2.43% (inactive)
CCOc1cc2[nH]c(=S)n(Cc3ccc(C(=O)N4CCN(C)CC4)cc3)c(=O)c2cc1OCC	6.6% (inactive)
Cc1cccc(C(=O)Nc2ccc(Oc3cnccn3)cc2)c1	57.2% (active)
C/C(=N/NC(=O)c1ccc(NC(=O)c2ccc(F)cc2)cc1)c1ccccc1	30% (inactive)
COc1cccc(C(=O)Nc2nc3ccc(S(C)(=O)=O)cc3s2)c1	92.7% (active)
Cc1nc(-c2ccc(NC(=O)c3cccs3)cc2)cs1	45.3% (active)
Cc1c(C(=O)N/N=C/c2ccccc2)[nH]c2c([N+](=O)[O-])cccc12	-9.32% (inactive)
CC(NS(=O)(=O)c1ccc(Br)cc1)C(=O)NCC1CCCO1 (centres undefined)	25% (inactive)
Cn1sc(NC(=O)c2ccccc2)nc1=O	33.6% (inactive)

Structure (SMILES)	inhibition
CCC(C)NC(=O)c1ccc(N2CCC3(CC2)OCCO3)c([N+](=O)[O-])c1 (centres undefined)	50.1% (active)
O=C(CSc1nnc2ccc(-c3ccncc3)nn12)N1CCCCC1	-15.9% (inactive)
COc1ccc(NC(=O)CSc2nncc(=O)n2N)cc1OC	-9.85% (inactive)
COC(=O)N/N=C/c1ccc(-c2ccc(Cl)c(Cl)c2)o1	59.7% (active)
Cc1cc(C(=O)CSc2nc(N)cc(=O)[nH]2)c(C)n1-c1cccc(F)c1	3.21% (inactive)
CCOC(=O)c1[nH]c2c(c1-c1ccccc1)C(=O)CC(c1ccc(Cl)cc1)C2 (centres undefined)	-7.73% (inactive)
O=C(Nc1cccc2cccnc12)c1cccc(Cl)c1	87.7% (active)
C/C=C(/C)C(=O)O[C@@H]1c2cc3c(c4c2[C@@]2(CO4)C(=O)C(OC)=C(OC)C=C2C[C@@H](C)[C@H]1C)OCO3	-12.4% (inactive)
CCOc1ccc(C(C(=O)NC2CCCC2)N(C(=O)c2snc(C(N)=O)c2N)C2CCCC2)cc1 (centres undefined)	12.4% (inactive)
O=C(COC(=O)c1ccc(Cl)nc1)NCc1cccs1	-3.54% (inactive)
O=C(O)Cc1ccc(NC(=O)Nc2cccc3ccccc23)cc1	-1.4% (inactive)
COc1cc(C(=O)NC2CCN(Cc3ccccc3)CC2)cc(Cl)c1OC(C)C	2.17% (inactive)
COc1ccc(NC(=O)c2sccc2SCC#N)cc1	52.8% (active)
COC(=O)c1cc(S(=O)(=O)NCC2CCN(Cc3ccc(Cl)cc3)CC2)cn1C	-0.168% (inactive)
O=C(O)c1ccccc1-c1ccccc1C(=O)Nc1nccs1	16.1% (inactive)
N#Cc1c(NC(=O)C2CCCO2)sc2c1CCCCC2 (centres undefined)	82.7% (active)
CCCCC1(C(=O)OCC)NC(c2ccc(O)cc2)C2C(=O)N(c3ccccc3)C(=O)C21 (centres undefined)	-10.2% (inactive)
O=C(CSc1nnc(Nc2ccccc2)s1)Nc1cccnc1Cl	-14.8% (inactive)
CCOc1cc(-c2cc(-c3ccc(NC(C)=O)cc3)nc(N)c2C#N)ccc1O	-1.91% (inactive)
CN(C)c1nc(NN)nc(Nc2ccc(F)cc2)n1	-6.82% (inactive)
Nc1cc(N)nc(SCc2ccc(Cl)cc2)n1	17.1% (inactive)
COCCCNC(=O)COc1cc(C)c(Cl)c(C)c1	-11.4% (inactive)
O=C(CSC1=NCCS1)Nc1nc(-c2ccccc2)cs1	29.7% (inactive)
O=C(N=C1SC2CS(=O)(=O)CC2N1c1cc(Cl)ccc1Cl)C1CC1 (centres undefined)	-4.57% (inactive)

Structure (SMILES)	inhibition
c1ccc(-c2nccc(-c3ccc(-n4cnc5ccccc54)cc3)n2)nc1	-13.3% (inactive)
Nc1nonc1-c1noc(-c2ccc(Br)o2)n1	24.2% (inactive)
CCCn1c(C2CCCN2c2nc(-c3ccc(OC)cc3)cs2)nc2ccccc21 (centres undefined)	4.08% (inactive)
Cc1ccc(S(=O)(=O)N(CC(O)CN2C(=O)NC(C)(C)C2=O)c2cccc([N+](=O)[O-])c2)cc1 (centres undefined)	-12.9% (inactive)
Cc1cccc(-c2c(NC(=O)c3ccco3)oc3ccc(Cl)cc3c2=O)c1	20.5% (inactive)
CN(C)S(=O)(=O)c1ccc(C(=O)NCCN=C2NS(=O)(=O)c3ccccc32)cc1	-13.8% (inactive)
Cc1ccccc1Nc1c([N+](=O)[O-])ccc2nonc12	-12% (inactive)
Cc1cc(-c2ccc(C)c(S(=O)(=O)NCCCN(Cc3ccccc3)C(C)C)c2)on1	-6.03% (inactive)
Cc1c(C(=O)N2CCOCC2)[nH]c2ccc(OCc3ccccc3)cc12	5.47% (inactive)
COc1ccc(C(=O)/C=C/c2cccnc2)c(OC)c1	0.985% (inactive)
COc1ccc(C2=NN(C(=O)c3cccnc3)C(c3ccccc3)C2)cc1 (centres undefined)	-14.3% (inactive)
CCOc1ccccc1NC(=S)NC(=O)CCc1ccccc1	-2.78% (inactive)
CC(C)Nc1ccc(-n2nc3ccccc3[n+]2[O-])cc1	38.2% (active)
Cc1ccccc1CC1(CO)CCCN(C(=O)c2cc(-c3ccccc3)no2)C1 (centres undefined)	51% (inactive)
CCn1c(SCC(=O)NC2=NCCS2)nnc1C(C)NC(=O)c1ccccc1F (centres undefined)	-15.6% (inactive)
Cc1ccnc(NC(=O)c2ccco2)n1	24.9% (inactive)
COc1ccccc1OCc1ccc(C(=O)NC(C)c2ccccc2)o1 (centres undefined)	-4.29% (inactive)
O=C(/C=C/c1ccco1)NC(=S)Nc1ccccc1Br	26.6% (inactive)
COc1ccc(N(CC(=O)NCCSCc2cccc(Cl)c2)S(C)(=O)=O)cc1	-2.69% (inactive)
COc1cc(SC)ccc1C(=O)Nc1cc(C)ccn1	71.5% (active)
COC(=O)c1ccc(CN2CCCC(C(=O)Nc3cccc(-n4cnnn4)c3)C2)cc1 (centres undefined)	-11.4% (inactive)
COc1cccc(NC(=S)NCc2ccco2)c1	-1.12% (inactive)
